The results in this text go back to PubChem BioAssay (NCATS).

Records with an inconclusive call do not appear. Active and inactive are the calls of the source. Calls follow the shape of the dose curve; as a rule, active = well fitted activation curve with a large enough effect in the signal ratio; inconclusive = small, poorly fitted or top-dose-only effect, or effect the other way, or a change in a side signal; inactive = flat fitted curve, though single readings scatter; the % refers to the signal ratio.

This experiment in a line: qHTS assay to identify small molecules that stimulate interleukin-8 (IL-8) secretion (AID 651758). Put shortly:
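Secreted IL-8 measured by TR-FRET sandwich (cryptate and XL665 antibodies) from THP-1 cells exposed to compound overnight (16 hrs, 37 C).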
(qHTS replaces the single test concentration by a dilution series.)

Turning to `O=c1c(-c2ccc(O)cc2)coc2cc(O)cc(O)c12`, the outcome was inactive.
With `COc1ccc2[nH]cc(CCNC(C)=O)c2c1`, the molecule was called inactive.
